Reference: ChEMBL document CHEMBL3988442, “University of Dundee, Small-Polar-MMV Screening Library” (2021)
“And” between values parts separate entries of the source, which are not always exact repeats. Equal values may be shown once. For part of these data: Entries with a potency or affinity are not part of this list.

Assays:
Parameters in all cases: scale not given: direction of the effect not stated beside the values
[1] = molecular target: Protein translocase subunit SecA (Escherichia coli (strain K12)) (UniProt P10408); assay: Assay to Identify E. coli SecA ATPase Inhibitors; assay type: functional; settings: 30 µM
[2] = molecular target: T1, Ubiquitin-activating enzyme e1, putative (Leishmania donovani (strain BPK282A1)) (UniProt E9BSI1); assay: Leishmania donovani Ubiquitin Activating Enzyme (LdE1); assay type: functional; settings: 30 µM
T1 sequence (whole entry): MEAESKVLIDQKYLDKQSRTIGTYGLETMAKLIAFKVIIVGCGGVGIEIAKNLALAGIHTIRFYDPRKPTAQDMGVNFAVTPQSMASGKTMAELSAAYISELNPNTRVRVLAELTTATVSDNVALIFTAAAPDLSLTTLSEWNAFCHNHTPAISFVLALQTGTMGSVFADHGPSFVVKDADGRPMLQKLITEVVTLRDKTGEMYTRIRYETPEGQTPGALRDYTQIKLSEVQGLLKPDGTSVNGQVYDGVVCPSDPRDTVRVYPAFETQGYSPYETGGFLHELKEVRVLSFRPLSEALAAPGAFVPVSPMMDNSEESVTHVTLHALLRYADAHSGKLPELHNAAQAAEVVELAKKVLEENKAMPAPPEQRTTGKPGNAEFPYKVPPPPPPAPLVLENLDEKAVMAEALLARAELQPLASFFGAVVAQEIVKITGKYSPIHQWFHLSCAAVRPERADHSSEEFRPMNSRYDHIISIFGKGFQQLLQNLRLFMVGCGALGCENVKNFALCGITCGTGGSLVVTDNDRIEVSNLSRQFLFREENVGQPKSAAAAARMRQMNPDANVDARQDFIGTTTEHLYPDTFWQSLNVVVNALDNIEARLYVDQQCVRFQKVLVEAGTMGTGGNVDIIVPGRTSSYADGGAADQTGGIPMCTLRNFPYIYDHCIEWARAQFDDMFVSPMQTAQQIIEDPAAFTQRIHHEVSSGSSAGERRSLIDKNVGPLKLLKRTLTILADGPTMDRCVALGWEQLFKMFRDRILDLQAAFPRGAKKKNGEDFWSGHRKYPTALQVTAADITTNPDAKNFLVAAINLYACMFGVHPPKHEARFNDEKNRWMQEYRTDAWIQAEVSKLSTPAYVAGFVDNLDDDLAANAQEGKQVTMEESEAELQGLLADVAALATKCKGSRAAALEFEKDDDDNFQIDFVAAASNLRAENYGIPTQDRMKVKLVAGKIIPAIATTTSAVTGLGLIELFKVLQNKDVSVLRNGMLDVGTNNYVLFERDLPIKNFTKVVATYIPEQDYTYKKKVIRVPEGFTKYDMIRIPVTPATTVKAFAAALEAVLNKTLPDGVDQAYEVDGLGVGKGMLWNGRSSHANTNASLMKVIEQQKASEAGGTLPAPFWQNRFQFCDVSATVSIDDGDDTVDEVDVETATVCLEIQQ

[3] = molecular target: AMP-activated protein kinase, AMPK (Homo sapiens) (UniProt P54646+O43741+P54619+Q9UGJ0+Q9Y478+Q13131+Q9UGI9); assay: AMP-dependent Kinase enzyme assay. An in vitro enzyme assay that detects ADP turnover that is directly proportional to AMPK activity. This uses naive AMPK that is activated during the assay with MK-8722; assay type: functional; settings: 30 µM
[4] = molecular target: Sialic acid-binding Ig-like lectin 9 (Homo sapiens) (UniProt Q9Y336); assay: Hs-Siglec9 ALPHAscreen SOP 20170721; settings: 10 µM
Trypanosoma cruzi = assay: Trypanosoma cruzi phosphomannomutase and mannose-1-phosphate guanylyltransferase assay; assay type: functional; settings: 10 µM
[5] = molecular target: T2, Arginase-2, mitochondrial (Homo sapiens) (UniProt P78540); assay: in vitro enzyme assay to detect the production of urea directly proportional to the activity of Arginase II; assay type: functional; settings: 33.3 µM; also: in the data most compounds retested in dose-response had high values
T2 sequence (whole entry): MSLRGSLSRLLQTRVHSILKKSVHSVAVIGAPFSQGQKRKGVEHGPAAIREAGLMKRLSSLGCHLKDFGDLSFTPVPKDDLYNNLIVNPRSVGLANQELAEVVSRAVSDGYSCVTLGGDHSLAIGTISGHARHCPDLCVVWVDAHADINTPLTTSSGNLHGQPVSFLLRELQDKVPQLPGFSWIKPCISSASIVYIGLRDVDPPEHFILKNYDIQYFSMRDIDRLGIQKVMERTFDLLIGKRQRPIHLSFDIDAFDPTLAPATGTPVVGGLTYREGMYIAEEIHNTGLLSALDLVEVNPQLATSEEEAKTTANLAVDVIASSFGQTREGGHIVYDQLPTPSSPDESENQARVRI

[6] = molecular target: T3, Proteasome subunit beta (Trypanosoma cruzi) (UniProt O96673); assay: Trypanosoma cruzi proteasome chymotrypsin-like activity (TcProtChymo) assay.; also: in the data most compounds retested in dose-response had high values; assay type: functional; settings: 9.37 µM
T3 sequence (whole entry): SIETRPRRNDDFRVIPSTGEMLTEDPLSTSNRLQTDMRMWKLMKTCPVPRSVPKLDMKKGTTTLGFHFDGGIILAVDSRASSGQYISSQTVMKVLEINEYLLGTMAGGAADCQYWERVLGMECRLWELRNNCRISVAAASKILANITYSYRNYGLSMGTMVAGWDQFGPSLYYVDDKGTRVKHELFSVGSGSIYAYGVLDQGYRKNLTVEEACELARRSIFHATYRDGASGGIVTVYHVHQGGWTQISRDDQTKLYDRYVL

Homo sapiens = species: Homo sapiens; assay: To identify inhibition of the IFN signalling (Jak-Stat) pathway via expression of an eGFP reporter gene under the control of an IFN-stimulated response element (ISRE) containing MxA promoter.; assay type: functional; settings: 30 µM
[7] = molecular target: T4, Tyrosyl-tRNA synthetase, putative (Trypanosoma cruzi (strain CL Brener)) (UniProt Q4DSP6); assay: Trypanosoma cruzi tyrosyl tRNA synthetase (TcYRS) _High Tyrosine SOP; assay type: functional; settings: 30 µM; also: in the data most compounds retested in dose-response had high values
T4 sequence (whole entry): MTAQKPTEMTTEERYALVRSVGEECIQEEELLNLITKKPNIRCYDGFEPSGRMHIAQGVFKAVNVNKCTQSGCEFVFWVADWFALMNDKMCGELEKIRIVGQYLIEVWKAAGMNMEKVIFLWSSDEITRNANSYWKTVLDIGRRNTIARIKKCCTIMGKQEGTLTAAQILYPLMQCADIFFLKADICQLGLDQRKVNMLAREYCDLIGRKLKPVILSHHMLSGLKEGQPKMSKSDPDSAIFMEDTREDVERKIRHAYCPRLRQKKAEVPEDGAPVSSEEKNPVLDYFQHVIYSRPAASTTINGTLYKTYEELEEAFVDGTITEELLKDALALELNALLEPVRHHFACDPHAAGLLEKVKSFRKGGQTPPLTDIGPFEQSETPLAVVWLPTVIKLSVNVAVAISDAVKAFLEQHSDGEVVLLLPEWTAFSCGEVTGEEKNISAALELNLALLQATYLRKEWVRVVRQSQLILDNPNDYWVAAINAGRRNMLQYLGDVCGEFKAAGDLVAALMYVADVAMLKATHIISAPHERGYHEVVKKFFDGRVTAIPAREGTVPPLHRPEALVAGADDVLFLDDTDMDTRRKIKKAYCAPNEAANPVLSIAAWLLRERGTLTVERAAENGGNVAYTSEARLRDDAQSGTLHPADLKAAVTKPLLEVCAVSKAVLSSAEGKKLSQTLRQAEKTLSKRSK

[8] = molecular target: T4, Tyrosyl-tRNA synthetase, putative (Trypanosoma cruzi (strain CL Brener)); assay: Trypanosoma cruzi tyrosyl tRNA synthetase (TcYRS) SOP; assay type: functional; settings: 30 µM
[9] = molecular target: Chromo domain-containing protein 1 (Saccharomyces cerevisiae (strain ATCC 204508 / S288c) (Baker's yeast)) (UniProt P32657); assay: ScCHD-1 Enzyme Inhibition Assay; assay type: functional; settings: 30 µM; also: in the data most compounds retested in dose-response had high values
N/A = assay: Trypanosoma cruzi proteasome luciferase counter-screen; assay type: functional; settings: 9.37 µM

Sialic acid-binding Ig-like lectin 9 (Homo sapiens), sequence (Q9Y336 whole entry): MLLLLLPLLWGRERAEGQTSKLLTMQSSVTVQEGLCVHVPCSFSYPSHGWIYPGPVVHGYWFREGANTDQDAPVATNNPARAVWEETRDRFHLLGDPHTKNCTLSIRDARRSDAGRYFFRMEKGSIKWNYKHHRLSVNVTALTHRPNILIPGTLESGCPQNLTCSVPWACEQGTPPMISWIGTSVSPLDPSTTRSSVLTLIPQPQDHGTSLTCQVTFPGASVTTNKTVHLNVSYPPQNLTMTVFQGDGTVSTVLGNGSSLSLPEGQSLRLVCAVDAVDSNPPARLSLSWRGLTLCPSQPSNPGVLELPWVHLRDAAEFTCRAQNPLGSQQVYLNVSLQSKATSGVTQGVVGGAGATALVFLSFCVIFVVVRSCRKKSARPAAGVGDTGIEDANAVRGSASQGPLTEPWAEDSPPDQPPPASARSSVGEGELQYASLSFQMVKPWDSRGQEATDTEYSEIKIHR
Chromo domain-containing protein 1 (Saccharomyces cerevisiae (strain ATCC 204508 / S288c) (Baker's yeast)), sequence (P32657 whole entry, the tested form may be a part): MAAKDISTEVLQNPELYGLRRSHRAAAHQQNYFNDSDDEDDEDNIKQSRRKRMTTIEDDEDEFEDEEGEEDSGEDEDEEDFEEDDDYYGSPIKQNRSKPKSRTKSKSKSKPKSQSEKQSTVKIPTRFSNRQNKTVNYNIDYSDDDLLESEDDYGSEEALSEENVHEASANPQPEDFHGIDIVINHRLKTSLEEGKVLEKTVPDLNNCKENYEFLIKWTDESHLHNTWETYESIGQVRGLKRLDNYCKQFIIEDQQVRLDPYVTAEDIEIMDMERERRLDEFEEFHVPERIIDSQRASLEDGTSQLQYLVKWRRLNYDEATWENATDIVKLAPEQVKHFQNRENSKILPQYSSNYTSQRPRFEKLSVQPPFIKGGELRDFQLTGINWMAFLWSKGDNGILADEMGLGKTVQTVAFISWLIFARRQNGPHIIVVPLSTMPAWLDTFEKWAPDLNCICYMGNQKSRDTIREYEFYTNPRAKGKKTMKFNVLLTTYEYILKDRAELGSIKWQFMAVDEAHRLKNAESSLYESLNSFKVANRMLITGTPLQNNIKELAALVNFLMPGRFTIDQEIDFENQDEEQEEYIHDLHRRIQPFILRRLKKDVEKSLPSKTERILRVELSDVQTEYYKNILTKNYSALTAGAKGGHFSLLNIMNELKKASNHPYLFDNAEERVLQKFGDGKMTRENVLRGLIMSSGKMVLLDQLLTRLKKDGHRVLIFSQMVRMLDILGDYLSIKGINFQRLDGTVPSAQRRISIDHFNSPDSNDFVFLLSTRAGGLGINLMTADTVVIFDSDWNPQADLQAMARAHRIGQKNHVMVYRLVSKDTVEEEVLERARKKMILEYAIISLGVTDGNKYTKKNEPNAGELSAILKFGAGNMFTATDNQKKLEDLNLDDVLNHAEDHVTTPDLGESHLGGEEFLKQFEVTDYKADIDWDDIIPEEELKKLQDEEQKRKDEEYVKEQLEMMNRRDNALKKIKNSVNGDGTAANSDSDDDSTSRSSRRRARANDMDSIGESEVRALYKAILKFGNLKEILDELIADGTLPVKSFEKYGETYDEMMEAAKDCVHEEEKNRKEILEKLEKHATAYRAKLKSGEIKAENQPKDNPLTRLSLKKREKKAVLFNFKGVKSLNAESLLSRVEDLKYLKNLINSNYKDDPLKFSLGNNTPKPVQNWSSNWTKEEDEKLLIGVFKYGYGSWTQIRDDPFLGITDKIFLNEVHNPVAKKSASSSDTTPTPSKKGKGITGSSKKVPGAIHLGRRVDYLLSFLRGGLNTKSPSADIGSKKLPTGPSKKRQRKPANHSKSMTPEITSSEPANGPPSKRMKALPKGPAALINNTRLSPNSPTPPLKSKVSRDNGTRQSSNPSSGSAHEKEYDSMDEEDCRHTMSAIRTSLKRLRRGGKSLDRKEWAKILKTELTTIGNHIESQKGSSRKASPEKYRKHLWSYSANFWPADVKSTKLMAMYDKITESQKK
Protein translocase subunit SecA (Escherichia coli (strain K12)), sequence (P10408 whole entry): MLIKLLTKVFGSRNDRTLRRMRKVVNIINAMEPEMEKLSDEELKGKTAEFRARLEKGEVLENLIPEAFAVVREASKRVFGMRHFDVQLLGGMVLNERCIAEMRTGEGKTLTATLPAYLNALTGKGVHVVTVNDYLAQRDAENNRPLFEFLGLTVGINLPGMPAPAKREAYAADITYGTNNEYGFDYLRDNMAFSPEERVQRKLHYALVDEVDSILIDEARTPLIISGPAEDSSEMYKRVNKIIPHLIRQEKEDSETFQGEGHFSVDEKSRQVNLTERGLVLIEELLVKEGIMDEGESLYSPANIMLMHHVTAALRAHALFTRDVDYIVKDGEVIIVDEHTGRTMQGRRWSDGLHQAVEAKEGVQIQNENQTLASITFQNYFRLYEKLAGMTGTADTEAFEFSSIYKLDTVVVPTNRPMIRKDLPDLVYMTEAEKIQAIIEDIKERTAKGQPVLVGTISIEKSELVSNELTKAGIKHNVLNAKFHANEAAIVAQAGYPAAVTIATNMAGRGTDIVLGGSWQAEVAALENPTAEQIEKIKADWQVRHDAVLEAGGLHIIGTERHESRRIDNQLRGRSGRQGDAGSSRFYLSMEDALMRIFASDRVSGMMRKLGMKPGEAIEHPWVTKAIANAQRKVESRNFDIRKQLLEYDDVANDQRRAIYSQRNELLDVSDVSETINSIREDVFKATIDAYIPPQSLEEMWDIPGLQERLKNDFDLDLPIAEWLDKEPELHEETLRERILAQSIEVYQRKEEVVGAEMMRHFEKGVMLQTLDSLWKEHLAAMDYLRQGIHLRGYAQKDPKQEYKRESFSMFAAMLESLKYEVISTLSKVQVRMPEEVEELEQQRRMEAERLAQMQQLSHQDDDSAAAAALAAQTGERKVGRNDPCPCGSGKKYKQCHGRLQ

Compound	Percent Effect [1] [%]	Percent Effect [2] [%]	Percent Effect [3] [%]	Percent Effect [4] [%]	Percent Effect (Trypanosoma cruzi) [%]	Percent Effect [5] [%]	Percent Effect [6]	Percent Effect (Homo sapiens) [%]	Percent Effect [7] [%]	Percent Effect [8] [%]	Percent Effect [9] [%]	Percent Effect (N/A)
Cc1cnc2c(c1NCc1ccncc1)c(=O)n(C)c(=O)n2C	-2.14	0	5.25	-12.3	-5.68	-11.4	17.6%	29.2	4.3	10	-2.51	–
Cc1ccc(N(C)C2CCN(C(=O)CCc3ccco3)CC2)nn1	-4.56	5.41	12.7	1.05	5.66	0.554	48.4% and 44.9% and 50.1%	8.17	22.8	23.2	3.63	12.6% and 9.51%
Cc1ccc(NC2CCN(C(=O)CCc3ccco3)CC2)nn1	-5.56	2.7	6.46	1.2	0.836	0.554	21.9% and 32.9% and 29.3%	8.89	11.9	-1.22	0.23	-1.73% and 1.88%
Cc1cc(N(C)Cc2noc(C)n2)n2nc(C)c(C)c2n1	-2.12	9.72	-8.49	-4.19	-1.07	3.97	15.6%	9.15	4.21	10.3	-4.2	–
CN(CCc1ccccc1)Cc1cc(C(=O)N2CCCC2(C)C)no1	8.96	13.7	-8.24	6.18	-2.38	-17.6	11%	33.7	8.33	11.1	-0.0446	–
COc1cc(C)c(C(C)NC(=O)Nc2nnc(C)s2)cc1OC (configuration not stated)	-4.05	5.41	-4.62	14.6	7.72	1.24	7.64%	11.2	2.15	11.1	-3.99	–
Cc1ccc(CN2CCOC3(COCCN(CCN(C)C)C3)C2)o1 (configuration not stated)	-3.53	5.33	9.65	0.443	1.18	-0.699	14%	3.66	8.51	19.2	-3.31	–
CCSc1cc(C(=O)NCCC(=O)Nc2ccccn2)ccn1	-5.48	2.74	-2.02	1.7	6.27	0.909	8.16%	15.8	5.38	17.5	-3.9	–
CC(=O)N1CCn2c(COCc3csc(C)n3)cnc2C1C (configuration not stated)	-5.84	18.7	-3.96	4.19	4.05	-55.7	9.57%	7.41	-10.4	15	-9.91	–
Cc1noc(C)c1CNCC1CCCN1c1cccnn1 (configuration not stated)	-6.8	-5.2	5.72	-3.1	-4.02	-3.16	-2.83%	6.36	1.91	-2.35	-1.61	–
O=C(O)C1(Cc2cc(-c3cccc(F)c3)no2)CCOCC1	-3.27	6.76	11.7	6.38	-3.75	-3.02	7.8%	-7.88	2.15	3.9	-5.82	–
O=C1CC(N(C(=O)c2ccc3[nH]c4c(c3c2)CCCC4)C2CC2)C(=O)N1 (configuration not stated)	-1.37	27.9	-6.86	-8.64	6.33	-3.8	19.7%	-7.55	7.39	24.1	-8.05	–
CC(=O)N1CCCN(C(=O)c2cnc3n[nH]c(C)c3c2)CC1	-1.9	15.8	-3.49	5.52	3.08	3.96	2.45%	-3.15	9.36	23.5	-9.47	–
CNC(=O)CC1CC2(CCN(Cc3nccs3)CC2)c2ccccc21 (configuration not stated)	-3.09	16.2	-8.78	1.43	3.52	3.75	11.8%	-4.56	7.92	8.54	-7.65	–
CC(C)N(C)Cc1nnc2n1CCCN(C(=O)c1ccco1)C2	-1.99	10.4	3.35	2.67	1.08	13.6	14.3%	24.5	7.41	14.1	-7.03	–
O=S1(=O)c2ccccc2C2(CCN(Cc3ccccc3)C2)N1CC1CC1 (configuration not stated)	-1.03	0	12.2	4.58	1.18	2.1	-0.264%	32.1	3.19	3.85	2.59	–
Cn1ccc(C(=O)N2CCC[C@]3(C[C@@H](OCc4ccccn4)CO3)C2)n1	-3.65	13.5	2.83	-1.64	-2.64	8.6	15.1%	2.73	8.65	17.9	-1.5	–
O=C(NCc1cncc2c1CCN(Cc1cccs1)C2)C1CC1	1.73	8	3.65	-13.1	-9.65	9.56	21.2%	5.35	5.32	6.41	0.102	–
CN1CCN(C(=O)CC2CCN(CCc3ccccn3)CC2)CC1	-2.81	5.2	3.53	5.15	5.58	4.84	3.48%	9.07	6.67	18.8	-17.3	–
Cc1ncsc1C(=O)N1CCCC(c2noc(C(C)C)n2)C1 (configuration not stated)	-4.54	15.3	-8.18	26.1	2.43	33.5	15.3%	7.22	6.32	15.4	-10.2	–
